# The list is not random: actives were taken first. Their share in the collection is about 3.5%.
# GPR151 activ: activators of human GPR151 | activation, % at 11.2 µM | actives 1% (n = 650,000) | PathHunter beta-arrestin GPR151 cells, luminescence | Q8TDV0; in the data active means activation above about 4.9%;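 further: 0% = median of compound wells and 100% = cells with positive control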
# Target sequence (Q8TDV0 whole entry, looked up): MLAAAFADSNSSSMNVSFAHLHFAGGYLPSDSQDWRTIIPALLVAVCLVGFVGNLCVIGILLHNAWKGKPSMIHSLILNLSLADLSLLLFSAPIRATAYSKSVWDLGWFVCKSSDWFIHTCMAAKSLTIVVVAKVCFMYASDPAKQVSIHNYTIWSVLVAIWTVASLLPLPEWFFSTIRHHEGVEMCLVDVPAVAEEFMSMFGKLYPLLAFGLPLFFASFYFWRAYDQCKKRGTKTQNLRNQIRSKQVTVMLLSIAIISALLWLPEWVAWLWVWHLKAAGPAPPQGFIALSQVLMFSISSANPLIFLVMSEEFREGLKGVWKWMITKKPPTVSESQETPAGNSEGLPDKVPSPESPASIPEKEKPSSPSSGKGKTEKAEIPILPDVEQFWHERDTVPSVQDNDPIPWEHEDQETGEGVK
# TEAD-YAP block: TEAD-YAP interaction inhibition. HEK-TIYL cells, TEAD-Gal4/YAP UAS-luciferase luminescence. inhibition, % at 9.12 µM. actives 1.4% (n = 640,000). AID 1259422; in the data active means inhibition above about 32%;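 further: 0% = median of test compound wells and 100% = reference inhibitor wells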
# MITF primary: human MITF inhibition, primary screen | AID 1259374 | inhibition, % at 2.6 µM | AlphaScreen MITF homodimerization, bead proximity signal | actives 0.91% (n = 650,000); in the data active means inhibition above about 50%;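 further: 0% = vehicle wells with protein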
# FBW7 act: human FBW7 E3 ligase activation, primary screen; Q969H0; AlphaScreen FBW7–phospho-cyclin E peptide binding, activator screen; normalized activity (activation), % at 26.1 µM; actives 0.13% (n = 650,000); in the data active means normalized activity above about 1.9%;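 further: purified mutant Fbw7 with reduced substrate affinity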
# GPR151 conf act: confirmation of human GPR151 activators. shares compounds with GPR151 activ. GPR151 PathHunter beta-arrestin cells, luminescence, 90 min; % of EA-reagent control over plate median. activation, % at 11.2 µM. 6,700 tested, under 10 active. AID 1508609;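 active means mean percent activation across replicates above the confirmation screen cutoff of 4.91%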
# GPR119 ag: GPR119 activation, counter-screen for GPR151 activators; actives 0.3% (n = 6,700); activation, % at 11.2 µM; GPR119 PathHunter beta-arrestin cells, luminescence, 90 min; 0 = compound-well median, 100 = enzyme-acceptor control; shares compounds with GPR151 activ; AID 1508611;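 active means mean percent activation in the counterscreen above 29.09%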;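 further: counterscreen on off-target GPR119 to flag nonselective hits from the GPR151 activator screen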
# * marks the source's active call; other numbers are inactive results; / = not tested or not shown; ! = not confirmed by another sample.
SMILES,GPR151 activ,TEAD-YAP block,MITF primary,FBW7 act,GPR151 conf act,GPR119 ag
Cc1cccc(OCC(=O)N2CCN(CCCc3ccccc3)CC2)c1,0,-6,47,0,/,/
COc1ccccc1OCCCn1c(C)c(C=O)c2ccccc21,2,0,-11,0,/,/
O=C(Nc1cccc(Cl)c1)N1CCC2(CC1)OCc1cc(F)ccc1O2,0,1,20,0,/,/
O=c1oc2ccccc2c(O)c1C(c1ccc2c(c1)OCO2)c1c(O)c2ccccc2oc1=O,15*,-7,-10,0,0,4
COc1ccc2oc3c(c2c1)NC(=O)CN=C3c1ccc(F)cc1,-2,1,20,0,/,/
CCc1ccc(CN2CCN(Cc3cccc(C)c3)CC2)cc1,0,-8,39,0,/,/
C=C(C)[C@H]1CN[C@H](C(=O)O)[C@H]1CC(=O)O,7.6*!,-3,-3,0,0,-1
C=CCN1C[C@H](C)N([C@H](c2ccc(C(=O)N(CC)CC)cc2)c2cccc(OC)c2)C[C@H]1C,5.2*,/,2,0,0,-4
Cc1ccc(-n2c(/C=C/c3ccc([N+](=O)[O-])cc3)nc3ccccc3c2=O)cc1,2,5,0,0,/,/
Cc1cc(Cl)ccc1NC(=O)C(Cl)(Cl)Cl,-1,16,-8,0,/,/
O=C1NC(=S)NC(=O)C1=Cc1ccc(I)o1,5.7*,3,63*,-2,-1,-9
CCn1c(O)c(C=NCCc2c[nH]c3ccccc23)c(=O)[nH]c1=O,5.4*,4,4,0,0,-5
CN1C2CCC1CC(OC(=O)C(c1ccccc1)c1ccccc1)C2 (stereo unspecified),5.1*,-6,22,1,1,1
CC(=O)C(C)Oc1cc(C)cc2oc(=O)c3c(c12)CCCC3 (stereo unspecified),22*,15,5,0,0,0
O=C(Cc1ccsc1)N1CCCC(N2CCOCC2)C1 (stereo unspecified),5.8*,-2,11,0,0,4
O=C(CCCN1CCC2(CC1)C(=O)N(Cc1cccc(F)c1)CN2c1ccccc1)c1ccc(F)cc1,6.7*,/,16,0,0,1
COc1cc2c(cc1O)[C@@H]1Cc3ccc(OC)c(O)c3CN1CC2,6.0*,44*,14,0,1,-13
CCOc1ccc(C=C2C(=O)NC(=O)NC2=O)c(O)c1,-2,-6,-7,0,/,/
Clc1ccccc1C1NCCc2[nH]cnc21 (stereo unspecified),-1,-2,11,0,/,/
CC1=C(C(=O)OC(C)C)C2(C(=O)Nc3ccc(Br)cc32)C(C#N)=C(N)O1 (stereo unspecified),14*,5,19,0,0,-6
COc1ccc(C(=O)C2CCCN(CCCSC)C2)c(OC)c1 (stereo unspecified),-1,-3,-6,0,/,/
CCN1CCN(Cc2ccccc2Cl)CC1,0,10,-11,0,/,/
O=C(COc1ccccc1Cl)N1CCN(Cc2ccccc2)CC1,0,-4,0,0,/,/
O=C1CC(=O)N(c2ccc(F)cc2)C(=S)N1c1ccccc1,1,-12,10,0,/,/
CCOC(=O)C1C2NC(=S)N(CCOC)C1(C)Oc1ccc(OC)cc12 (stereo unspecified),1,1,15,0,/,/
SMILES,GPR151 activ,TEAD-YAP block,MITF primary,FBW7 act,GPR151 conf act,GPR119 ag
CCN1CCN(Cc2ccc([N+](=O)[O-])cc2)CC1,10*,10,-5,0,-1,12
CCCCC/C=C\C/C=C\C/C=C\C/C=C\CCCC(=O)NCCO,7.1*,/,10,/,0,-8
CCc1nnc(NC(=O)Cn2c[n+]([N-][N+](=O)[O-])cn2)s1,1,7,13,0,/,/
O=c1c2cc(Cl)cc(Cl)c2nc(CN2CCOCC2)n1-c1ccccc1F,17*,6,7,0,0,-3
CCN1CCN(C(=O)COc2cccc(Br)c2)CC1,2,-8,-8,0,/,/
COc1ccc(F)cc1C(=O)C1CCCN(CCO)C1 (stereo unspecified),8.3*,-4,-5,0,0,-12
CN1CCN(Cc2cccc([N+](=O)[O-])c2)CC1,0,3,2,0,/,/
CCOc1ccccc1NC(=O)N1CCC2(CC1)OCCO2,13*,8,11,0,-1,-2
COc1cccc(C(c2c(O)[nH]c(=O)[nH]c2=O)N2CCCC(C)C2)c1OC (stereo unspecified),19*,4,17,0,0,8

# High-throughput results (PubChem)
